# Reference: the supplement of paper PMC11001985
# Values without a mark were called inactive.
# Compound: C#CCNC(=O)CCSSCCC(=O)NCCc1ccc(C=O)c(C=O)c1
# Experiment: lysine labeling ratio R10:1 (500 µM / 50 µM probe), SILAC-ABPP in living cells; higher = lower intrinsic lysine reactivity toward the probe, active = 2 or less
# Settings: HeLa; probe concentrations 500 vs 50 µM
# How it was run: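 SILAC light and heavy living HeLa cells in PBS at room temperature were labelled with 50 µM or 500 µM of an alkyne-tagged, disulfide-linked lysine probe, with forward and reverse label swaps. Mixed lysates were clicked to biotin-azide, trypsin-digested, captured on neutravidin, DTT-released, alkylated and analysed by LC-MS/MS on a TIMS-TOF Pro. R is the filtered median high-probe/low-probe MS1 peptide ratio per lysine, then the median across forward and reverse replicates. Ratios are capped at 20.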
# Sequence of UniProt Q9H4F8 (Q9H4F8 whole entry): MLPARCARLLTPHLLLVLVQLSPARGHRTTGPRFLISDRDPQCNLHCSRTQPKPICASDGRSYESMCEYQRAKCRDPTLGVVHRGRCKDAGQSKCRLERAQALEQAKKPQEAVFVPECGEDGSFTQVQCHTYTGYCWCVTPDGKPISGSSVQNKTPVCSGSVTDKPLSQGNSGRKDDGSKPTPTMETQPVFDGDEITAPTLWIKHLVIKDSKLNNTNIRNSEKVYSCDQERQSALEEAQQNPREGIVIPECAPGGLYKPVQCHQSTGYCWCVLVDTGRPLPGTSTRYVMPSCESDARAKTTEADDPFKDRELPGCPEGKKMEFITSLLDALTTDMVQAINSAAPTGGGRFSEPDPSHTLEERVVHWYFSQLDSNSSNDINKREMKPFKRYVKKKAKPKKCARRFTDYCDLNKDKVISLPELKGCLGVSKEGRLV
# Sequence of UniProt P61604 (P61604 whole entry): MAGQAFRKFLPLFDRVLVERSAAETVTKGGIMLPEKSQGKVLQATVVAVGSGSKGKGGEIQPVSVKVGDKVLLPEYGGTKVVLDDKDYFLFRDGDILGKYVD
# Sequence of UniProt P06756 (P06756 whole entry): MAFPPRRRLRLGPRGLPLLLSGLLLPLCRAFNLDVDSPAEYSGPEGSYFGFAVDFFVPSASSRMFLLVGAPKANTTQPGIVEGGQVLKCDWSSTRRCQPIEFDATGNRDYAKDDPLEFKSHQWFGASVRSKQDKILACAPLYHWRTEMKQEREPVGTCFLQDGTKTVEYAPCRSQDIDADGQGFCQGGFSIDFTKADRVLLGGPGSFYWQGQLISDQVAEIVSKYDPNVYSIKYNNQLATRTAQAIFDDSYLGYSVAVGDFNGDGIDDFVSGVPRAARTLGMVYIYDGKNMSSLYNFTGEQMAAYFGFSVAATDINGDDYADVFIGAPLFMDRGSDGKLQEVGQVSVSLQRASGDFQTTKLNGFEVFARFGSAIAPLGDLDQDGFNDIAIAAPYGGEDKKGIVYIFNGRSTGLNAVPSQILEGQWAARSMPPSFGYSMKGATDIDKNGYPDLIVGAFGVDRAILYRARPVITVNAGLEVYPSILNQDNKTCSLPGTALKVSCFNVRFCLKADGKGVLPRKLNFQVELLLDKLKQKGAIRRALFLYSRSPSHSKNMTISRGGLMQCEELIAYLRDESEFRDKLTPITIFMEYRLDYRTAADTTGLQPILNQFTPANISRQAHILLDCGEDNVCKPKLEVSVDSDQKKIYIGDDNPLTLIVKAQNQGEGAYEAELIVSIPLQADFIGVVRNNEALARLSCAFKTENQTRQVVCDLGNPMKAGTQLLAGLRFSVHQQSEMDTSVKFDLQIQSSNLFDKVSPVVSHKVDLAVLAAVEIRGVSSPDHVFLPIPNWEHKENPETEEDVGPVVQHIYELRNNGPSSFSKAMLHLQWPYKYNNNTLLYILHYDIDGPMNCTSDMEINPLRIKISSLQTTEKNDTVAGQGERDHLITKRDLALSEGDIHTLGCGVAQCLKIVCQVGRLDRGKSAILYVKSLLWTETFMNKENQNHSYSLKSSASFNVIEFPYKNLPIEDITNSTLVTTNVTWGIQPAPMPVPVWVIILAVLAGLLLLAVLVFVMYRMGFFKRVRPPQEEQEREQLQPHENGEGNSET
# Sequence of UniProt Q8NC51 (Q8NC51 whole entry): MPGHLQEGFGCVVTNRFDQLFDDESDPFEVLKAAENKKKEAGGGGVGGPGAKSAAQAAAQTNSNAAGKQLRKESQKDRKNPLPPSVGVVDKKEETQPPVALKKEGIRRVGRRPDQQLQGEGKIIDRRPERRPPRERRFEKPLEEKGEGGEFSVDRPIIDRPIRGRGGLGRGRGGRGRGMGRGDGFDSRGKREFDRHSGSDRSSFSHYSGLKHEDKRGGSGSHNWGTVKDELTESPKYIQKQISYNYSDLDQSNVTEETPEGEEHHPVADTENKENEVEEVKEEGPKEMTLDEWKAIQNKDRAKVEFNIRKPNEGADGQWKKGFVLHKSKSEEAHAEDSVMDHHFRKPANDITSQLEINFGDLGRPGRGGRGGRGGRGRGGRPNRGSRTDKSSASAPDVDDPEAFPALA
# Sequence of UniProt P29401 (P29401 whole entry): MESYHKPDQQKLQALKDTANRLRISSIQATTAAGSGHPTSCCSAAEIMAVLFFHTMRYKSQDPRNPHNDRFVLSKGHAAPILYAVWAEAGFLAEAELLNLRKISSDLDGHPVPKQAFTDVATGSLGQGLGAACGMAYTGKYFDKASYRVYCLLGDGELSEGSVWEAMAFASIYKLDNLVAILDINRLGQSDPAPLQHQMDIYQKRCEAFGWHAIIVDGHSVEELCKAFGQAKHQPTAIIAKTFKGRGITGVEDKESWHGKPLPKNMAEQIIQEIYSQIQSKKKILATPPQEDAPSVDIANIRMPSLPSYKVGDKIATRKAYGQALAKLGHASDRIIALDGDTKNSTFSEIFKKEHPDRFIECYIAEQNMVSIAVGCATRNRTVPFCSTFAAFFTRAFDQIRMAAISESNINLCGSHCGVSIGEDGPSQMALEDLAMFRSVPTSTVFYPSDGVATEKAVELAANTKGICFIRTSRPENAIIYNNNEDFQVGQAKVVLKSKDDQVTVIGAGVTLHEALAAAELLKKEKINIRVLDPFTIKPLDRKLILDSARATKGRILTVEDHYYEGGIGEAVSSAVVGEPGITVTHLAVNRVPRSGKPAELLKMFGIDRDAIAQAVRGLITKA
# Sequence of UniProt Q6NZI2 (Q6NZI2 whole entry): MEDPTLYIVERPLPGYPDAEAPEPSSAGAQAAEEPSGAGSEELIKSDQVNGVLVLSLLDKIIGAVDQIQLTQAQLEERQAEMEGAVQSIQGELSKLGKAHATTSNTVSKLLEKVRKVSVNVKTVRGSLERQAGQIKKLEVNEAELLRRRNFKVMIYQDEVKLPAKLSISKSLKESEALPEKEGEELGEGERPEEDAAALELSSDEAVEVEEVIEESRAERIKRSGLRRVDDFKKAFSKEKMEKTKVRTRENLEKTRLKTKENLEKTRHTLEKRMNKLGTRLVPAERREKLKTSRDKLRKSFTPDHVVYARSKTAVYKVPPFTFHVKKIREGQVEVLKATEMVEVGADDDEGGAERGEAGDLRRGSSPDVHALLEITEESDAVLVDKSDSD
# Sequence of UniProt P08727 (P08727 whole entry): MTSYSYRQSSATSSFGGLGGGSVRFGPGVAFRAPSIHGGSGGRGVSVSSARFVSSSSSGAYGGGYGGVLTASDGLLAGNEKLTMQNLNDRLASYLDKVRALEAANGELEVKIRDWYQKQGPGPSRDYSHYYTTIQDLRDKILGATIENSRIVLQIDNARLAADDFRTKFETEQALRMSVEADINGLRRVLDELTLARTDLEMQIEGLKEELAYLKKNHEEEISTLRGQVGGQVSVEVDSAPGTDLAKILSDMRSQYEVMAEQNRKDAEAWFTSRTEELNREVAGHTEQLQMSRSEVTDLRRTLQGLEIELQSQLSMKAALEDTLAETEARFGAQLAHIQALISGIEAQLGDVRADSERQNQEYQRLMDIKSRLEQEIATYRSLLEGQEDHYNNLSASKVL
# Sequence of UniProt P22626 (P22626 whole entry): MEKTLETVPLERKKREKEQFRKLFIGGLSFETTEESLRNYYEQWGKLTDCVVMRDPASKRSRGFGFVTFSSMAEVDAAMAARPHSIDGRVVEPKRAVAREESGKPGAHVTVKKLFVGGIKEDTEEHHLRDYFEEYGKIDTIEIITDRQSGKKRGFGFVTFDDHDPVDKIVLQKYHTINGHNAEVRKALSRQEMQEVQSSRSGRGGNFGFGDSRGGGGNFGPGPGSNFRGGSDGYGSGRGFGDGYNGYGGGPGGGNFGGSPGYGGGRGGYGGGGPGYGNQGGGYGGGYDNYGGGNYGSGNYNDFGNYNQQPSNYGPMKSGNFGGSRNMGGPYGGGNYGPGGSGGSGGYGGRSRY
# Sequence of UniProt O75054 (O75054 whole entry): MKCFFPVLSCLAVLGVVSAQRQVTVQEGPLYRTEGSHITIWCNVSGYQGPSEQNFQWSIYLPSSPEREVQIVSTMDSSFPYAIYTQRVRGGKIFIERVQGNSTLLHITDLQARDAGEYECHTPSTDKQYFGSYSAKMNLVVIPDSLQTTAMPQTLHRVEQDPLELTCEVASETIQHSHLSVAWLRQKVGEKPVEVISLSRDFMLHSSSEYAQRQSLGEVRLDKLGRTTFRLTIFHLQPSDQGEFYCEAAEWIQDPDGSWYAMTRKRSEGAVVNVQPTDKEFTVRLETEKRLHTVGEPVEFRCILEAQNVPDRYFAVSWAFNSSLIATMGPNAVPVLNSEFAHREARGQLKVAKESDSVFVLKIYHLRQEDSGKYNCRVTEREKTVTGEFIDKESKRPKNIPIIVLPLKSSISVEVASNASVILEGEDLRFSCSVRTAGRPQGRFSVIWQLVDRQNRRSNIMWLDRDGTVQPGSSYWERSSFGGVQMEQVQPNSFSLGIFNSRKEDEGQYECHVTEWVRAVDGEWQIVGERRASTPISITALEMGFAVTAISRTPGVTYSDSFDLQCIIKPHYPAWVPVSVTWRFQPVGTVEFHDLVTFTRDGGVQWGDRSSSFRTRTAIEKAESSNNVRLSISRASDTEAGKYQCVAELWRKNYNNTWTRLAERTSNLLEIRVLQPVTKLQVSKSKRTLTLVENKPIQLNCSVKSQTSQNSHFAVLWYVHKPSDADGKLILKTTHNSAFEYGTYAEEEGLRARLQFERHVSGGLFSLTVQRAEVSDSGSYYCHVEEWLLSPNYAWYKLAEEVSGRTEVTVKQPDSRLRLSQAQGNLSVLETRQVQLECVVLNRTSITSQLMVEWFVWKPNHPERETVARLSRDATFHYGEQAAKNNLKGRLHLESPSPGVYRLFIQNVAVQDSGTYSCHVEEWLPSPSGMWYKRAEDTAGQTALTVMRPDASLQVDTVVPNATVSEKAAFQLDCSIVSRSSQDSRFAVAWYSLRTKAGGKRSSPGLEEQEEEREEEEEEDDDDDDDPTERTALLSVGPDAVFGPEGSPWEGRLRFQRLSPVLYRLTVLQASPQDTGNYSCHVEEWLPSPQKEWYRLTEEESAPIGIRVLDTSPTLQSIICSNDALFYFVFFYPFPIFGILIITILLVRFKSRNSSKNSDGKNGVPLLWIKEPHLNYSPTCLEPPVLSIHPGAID
row,Target,lysine labeling ratio R10:1
1,UniProt P55072 (lysine site: K754),2.84
2,UniProt Q6NZI2 (lysine site: K258),9.27
3,UniProt P08727 (lysine site: K118),3.16
4,IGF2R (lysine site: K808) (UniProt P11717),5.23
5,P4HB (lysine site: K71) (UniProt P07237),7.22
6,CCT5 (lysine site: K514) (UniProt P48643),2.42
7,UniProt P26639 (lysine site: K36),3.28
8,SMOC1 (lysine site: K53) (UniProt Q9H4F8),2.22
9,FLNA (lysine site: K1375) (UniProt P21333),2.93
10,LRP8 (lysine site: K420) (UniProt Q14114),0.962 (active)
11,SERBP1 (lysine site: K303) (UniProt Q8NC51),2.74
12,HNRNPA2B1 (lysine site: K120) (UniProt P22626),5.33
13,ITGAV (lysine site: K400) (UniProt P06756),0.958 (active)
14,UniProt Q15149 (lysine site: K1520),3.8
15,IGSF3 (lysine site: K811) (UniProt O75054),3.23
16,UniProt Q29980 (lysine site: K196),4.62
17,TLN1 (lysine site: K2361) (UniProt Q9Y490),5.09
18,TKT (lysine site: K314) (UniProt P29401),5.08
19,BCAP31 (lysine site: K176) (UniProt P51572),0.745 (active)
20,LMO7 (lysine site: K1456) (UniProt Q8WWI1),1.37 (active)
21,L1CAM (lysine site: K530) (UniProt P32004),7.51
22,HSPE1 (lysine site: K86) (UniProt P61604),1.85 (active)
23,NUCB1 (lysine site: K183) (UniProt Q02818),3.16
